# Screens as filed in PubChem.
# Shown is part of a subset that was picked to be rich in hits.
# BL2 CD40 inh: inhibitors of CD40-induced NF-kB signaling, primary screen, BL2 cells, luciferase reporter, single point; 0.94% of 83,000 active; inhibition, % at 10 µM; CD40L-induced, 4 h;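 active = mean inhibition of at least 50% with a set share of replicates also reaching that level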;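 also: 0% = neutral control wells and 100% = IKK inhibitor VII at 50 µM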
# Active calls of the source: *; [ ] = remark or other dose.
SMILES,BL2 CD40 inh
CN(C)C(=O)c1cccc(-c2ccc(C3[C@@H]4CN(S(=O)(=O)c5ccccc5F)C[C@H]3N4)cc2)c1 (some centres not stated),6.8
O=C(C1CCOCC1)N1CC(=O)N2[C@@H](CO)[C@H](c3ccc(C#CCc4ccccc4)cc3)[C@@H]2C1,4.0[25 µM]
C[C@H](CO)N1C[C@H](C)[C@H](CN(C)C(=O)Nc2ccccc2C(F)(F)F)OCc2ccccc2-c2c(n(C)c3ccccc23)C1=O,37.7[25 µM]
NC1=C(Br)C(=O)c2ncccc2C1=O,70.1*
O=C(c1ccccn1)N1C[C@@H]2[C@H](c3ccccc31)[C@H](CO)N2C(=O)C1CC1,6.2
CCCNC(=O)C[C@@H]1C[C@H]2c3cc(NC(=O)NC4CCCC4)ccc3O[C@H]2[C@@H](CO)O1,8.0
CN(C)C(=O)C[C@H]1CC[C@H]2[C@H](COc3ccc(NC(=O)C4CCC4)cc3C(=O)N2C)O1,-1.7
CC(C)NC(=O)Nc1ccc2c(c1)CC(=O)N(C)C[C@@H](C)[C@@H](CN(C)C(=O)NC(C)C)O2,14.3
C/C=C/c1ccc([C@H]2[C@@H](CO)N(c3nc(-c4ccccc4)cs3)[C@H]2C#N)cc1,-2.3[25 µM]
O=C([C@H]1[C@H](CO)[C@H]2Cn3c(cccc3=O)[C@H]2N1Cc1ccccc1Cl)N1CCOCC1,-2.5[25 µM]
COCC(=O)N1[C@H](CO)[C@H](c2ccccc2C2=CCCC2)[C@@H]1C#N,-2.3[25 µM]
O=C(Nc1ccccc1F)N1C[C@H]2[C@@H](c3ccccc31)[C@@H](CO)N2C(=O)C1CCCCC1,-9.4[25 µM]
C[C@@H]1CN([C@@H](C)CO)C(=O)c2c(c3ccccc3n2C)-c2ccccc2CO[C@@H]1CN(C)C(=O)Nc1ccccc1C(F)(F)F,55.0*[25 µM]
O=C1c2cccc3cccc(c23)C(=O)N1Cc1cccnc1,4.1
CN1c2ccc(-c3cccc(F)c3)cc2[C@@H]2[C@@H](CCN2C(=O)c2ccncc2)[C@@H]1CO,19.5[25 µM]
O=C(N/N=C/C1CCCCC1)c1ccccn1,-41.5
O=C1c2ccccc2-c2nc3ccccc3nc21,-117.6
Nc1nc(=O)c2ccccc2s1,51.2*
O=C(C1CC1)N1[C@H](CO)[C@H]2c3ccccc3NC[C@H]21,11.1
Cc1cc(C)nc(Sc2ncnc(N)c2[N+](=O)[O-])n1,81.6*
C[C@H]1CN([C@@H](C)CO)C(=O)Cc2cc(NS(C)(=O)=O)ccc2O[C@@H]1CN(C)C(=O)Nc1ccccc1,5.9[25 µM]
Cc1ccccc1S(=O)(=O)N1[C@H](C#N)[C@@H](c2ccccc2-c2cccc(F)c2)[C@@H]1CO,18.2[25 µM]
C[C@H](CO)N1C[C@H](C)[C@@H](CN(C)Cc2ccc(Oc3ccccc3)cc2)Oc2c(NC(=O)CCC(F)(F)F)cccc2C1=O,70.4*[25 µM]
CCS(=O)(=O)Nc1ccc2c(c1)C(=O)N(C)[C@H]1CC[C@@H](CC(=O)NCc3ccc(OC)cc3)O[C@H]1CO2,-3.7[25 µM]
c1ccc(-c2nc(NCCCn3ccnc3)c3ccccc3n2)cc1,18.3
SMILES,BL2 CD40 inh
O=C(CN1CCOCC1)N[C@@H]1CC[C@@H](CCNC(=O)C2CCCC2)O[C@@H]1CO,-7.8
CC(C)(C)[S@](=O)N1Cc2cc(C(=O)NCCN3CCCCC3)nc(-c3cccc(-c4ccc(C#N)cc4)c3)c2[C@@H]1CCO,0.9
COc1ccc2oc(C(=O)NCC(c3ccco3)N(C)C)c(C)c2c1 (configuration not stated),0.7
CCCCCN1C=CC(=C2C(=O)c3ccccc3C2=O)C=C1,81.5*
COc1ccc(OC)c(-c2oc3ccccc3c(=O)c2O)c1,-75.3
C/C=C/c1ccc2c(c1)[C@@H]1[C@@H](CCN1S(=O)(=O)c1ccccc1OC)[C@H](CO)N2C,6.8[25 µM]
OC[C@H]1[C@@H](c2ccc(-c3cncnc3)cc2)[C@@H]2CN(CC3CCOCC3)CCCCN12,-2.9[25 µM]
N#C[C@@H]1[C@H](c2ccc(C#CC3CCCC3)cc2)[C@H](CO)N1C(=O)c1cccc(F)c1,-15.5
C/C=C/c1cnc2c(c1)C(=O)N([C@H](C)CO)C[C@H](C)[C@H](CN(C)C(=O)C1CCOCC1)O2,-10.0[25 µM]
Nc1nc2ccccc2cc1S(=O)(=O)c1ccccc1,6.3
COc1ccc(-c2ccc([C@H]3[C@@H](C#N)N(C(=O)c4cccc(F)c4)[C@H]3CO)cc2)cc1,57.4*[25 µM]
O=C(c1cc(-c2ccc3c(c2)OCO3)on1)N1CCN(c2ccccc2)CC1,-38.4
COc1ccc(S(=O)(=O)N(C)C[C@H]2Oc3ccc(NC(=O)Nc4ccc(C(F)(F)F)cc4)cc3C(=O)N([C@H](C)CO)C[C@@H]2C)cc1,37.9[25 µM]
Cc1cccc(-c2ccc([C@H]3[C@@H](CO)N4C(=O)CN(C(=O)c5ccc6c(c5)OCO6)C[C@@H]34)cc2)c1,3.9[25 µM]
CCn1nccc1C(=O)Nc1nc2ccccc2n1CCN1CCCCC1,-16.7
COc1ccccc1NC(=O)N1CC(=O)N2[C@H](CO)[C@@H](c3ccc(C#CC(C)C)cc3)[C@H]2C1,16.1[25 µM]
CC(=O)N(CCC(Cc1ccccc1)c1ccc2c(c1)OCO2)Cc1ccccc1F (configuration not stated),11.6
Cc1noc(C)c1S(=O)(=O)Nc1ccc2c(c1)C(=O)N([C@H](C)CO)C[C@H](C)[C@H](CN(C)C(=O)Nc1cccc3ccccc13)OCCCC[C@@H](C)O2,-10.3[25 µM]
c1ccc(-c2nccc(-c3ccc4c(c3)OCO4)n2)cc1,-88.3
Cc1ccnc(NC(=O)c2ccc3c(c2)C(=O)N(CC2CCCO2)C3=O)c1 (configuration not stated),-73.1
C[C@H](NC(=O)[C@H]1[C@H](CO)[C@H]2Cn3c(cccc3=O)[C@H]2N1CC1CCCC1)c1ccccc1,4.0
Cc1ccc(S(=O)(=O)Nc2ccc3c(c2)C(=O)N([C@H](C)CO)C[C@@H](C)[C@@H](CN(C)C(=O)NC(C)C)OCCCC[C@@H](C)O3)cc1,20.6
CC(=NNc1ccc2ccccc2n1)c1ccccc1O,96.2*
COc1ccc(S(=O)(=O)N(C)C[C@H]2OCCCC[C@H](C)Oc3ccc(NC(=O)Cc4ccccc4)cc3C(=O)N([C@H](C)CO)C[C@@H]2C)cc1,25.9[25 µM]
Cc1cccc(-c2nc3cc(NC(=O)C4CCCO4)ccc3o2)c1 (configuration not stated),54.1*
SMILES,BL2 CD40 inh
O=C(c1cc(-c2ccc3c(c2)OCO3)on1)N1CCOCC1,48.3*
CC(C)[C@H](C)NC(=O)N(C)C[C@H]1OCc2ccccc2-c2ccccc2C(=O)N([C@@H](C)CO)C[C@H]1C,-4.5
CN1C(=O)c2cc(NC(=O)Nc3ccccc3Cl)ccc2OC[C@H]2O[C@H](CC(=O)O)CC[C@@H]21,-11.2[25 µM]
O=C(CCS(=O)(=O)c1ccccc1)N(CCCN1CCOCC1)c1nc2ccc(F)cc2s1,72.2*
O=C(C1CCCCC1)N1C[C@H]2[C@@H](c3ccccc31)[C@H](CO)N2C(=O)c1ccccc1F,-10.8[25 µM]
O=C(OCC(=O)N1CCCC1=O)c1cc(S(=O)(=O)N2CCOCC2)ccc1F,12.7
CC(=O)Nc1ccc2c(c1)-c1ccc(F)cc1C2,-5.8
COCCCNc1ccn2nc(-c3cc(OC)c(OC)c(OC)c3)cc2n1,1.1
